Some test systems named below: HCT-15 colon; HT29 colon; SNB-75 CNS; SNB-19 CNS; U251 CNS; PC-3 prostate; SK-MEL-5 melanoma; UACC-62 melanoma; LOX IMVI melanoma; SK-MEL-28 melanoma; SK-MEL-2 melanoma; EKVX NSCLC; UO-31 renal; TK-10 renal; ACHN renal; CAKI-1 renal; A498 renal; CCRF-CEM leukemia; MOLT-4 leukemia.
Common to all, as to assay: NCI-60 one-dose screen, 48 h (100 = growth as untreated, 0 = no growth, -100 = all killed)
Holding throughout (conditions): 10 µM

The record followed here is PubChem BioAssay (NCI).

About 83,000 compounds went through this panel and 20% of them were active in at least one assay; those are over-represented in the sample as a whole.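 The endpoint reported here, percent growth, reads 100 for growth as untreated, 0 for no net growth and -100 for all cells dead.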 Values without a mark were called inactive. Active and inactive are the calls of the source. The calls were made as follows: active = growth percent below 10; inactive = the rest.

With `CCCCN(CCCC)c1ccc(C(=NC(C)CCCN(CC)CC)c2ccc(N(C)C)cc2)cc1` (configuration not stated), the growth was -79.8% (active) in the experiment on HCT-15 colon; -71.9% (active) in the experiment with HT29 colon; -34% (active) in the experiment on SNB-75 CNS; -23% (active) with SNB-19 CNS; -79.9% (active) in the experiment on U251 CNS; -42.4% (active) in the experiment on PC-3 prostate. The growth in the experiment with SK-MEL-5 melanoma is -99.6% (active); in the experiment with UACC-62 melanoma it was -73.5% (active); in the experiment with LOX IMVI melanoma, -96.7% (active); with SK-MEL-28 melanoma it was -72.1% (active); in the experiment with SK-MEL-2 melanoma, -78.9% (active); in the experiment with EKVX NSCLC it was -30.4% (active). Moreover, the growth is -87.8% (active) in the experiment on UO-31 renal; -8.82% (active) in the experiment on TK-10 renal; -41.3% (active) in the experiment on ACHN renal; -5.33% (active) in the experiment on CAKI-1 renal; -12.4% (active) with A498 renal; 7.26% (active) in the experiment with CCRF-CEM leukemia. For the same molecule, the growth in the experiment on MOLT-4 leukemia is -6.33% (active).
Take `O=C(Nc1cccc(Cl)c1)OCC(COC(=O)Nc1cccc(Cl)c1)(COC(=O)Nc1cccc(Cl)c1)[N+](=O)[O-]`: the growth in the experiment on HCT-15 colon was 22.6%; in the experiment with HT29 colon it was 32%; in the experiment on SNB-75 CNS, 49.9%; in the experiment with SNB-19 CNS it was 42.8%; in the experiment with U251 CNS it was 34.7%; in the experiment on PC-3 prostate, 24.1%. The growth is 44.2% in the experiment on SK-MEL-5 melanoma; 31.9% in the experiment with UACC-62 melanoma; 15.6% in the experiment with LOX IMVI melanoma; 51.1% in the experiment with SK-MEL-28 melanoma; 49.7% in the experiment with SK-MEL-2 melanoma; 28.3% in the experiment on EKVX NSCLC. Moreover, the growth was 30.9% in the experiment on UO-31 renal; 53.7% in the experiment with TK-10 renal; 39.8% in the experiment with ACHN renal; 49.8% in the experiment on CAKI-1 renal; 21.1% in the experiment on A498 renal; 21.4% in the experiment on CCRF-CEM leukemia. Moreover, the growth in the experiment on MOLT-4 leukemia was 4.15% (active).
Regarding `Nc1cc(O)cc(O)c1`, the growth in the experiment with HCT-15 colon is 97.9%; in the experiment on HT29 colon, 95%; in the experiment on SNB-75 CNS it was 91.8%; in the experiment on SNB-19 CNS it was 96.5%; in the experiment on U251 CNS, 104%; with PC-3 prostate it was 96.6%. Besides, the growth is 109% in the experiment on SK-MEL-5 melanoma; 94.7% in the experiment on UACC-62 melanoma; 95% in the experiment with LOX IMVI melanoma; 101% in the experiment with SK-MEL-28 melanoma; 98.7% in the experiment on SK-MEL-2 melanoma; 97.1% with EKVX NSCLC. Further, the growth with UO-31 renal was 97.8%; in the experiment on TK-10 renal it was 87.4%; in the experiment with ACHN renal, 105%; in the experiment with CAKI-1 renal, 96.2%; in the experiment on A498 renal, 116%; with CCRF-CEM leukemia, 114%. Moreover, the growth in the experiment on MOLT-4 leukemia is 104%.
On to `Cc1ccc(-n2c(-c3cc4c([nH]c5ccccc54)c(-c4cccc(O)c4)n3)n[nH]c2=S)cc1`, for which the growth was 2.88% (active) with HCT-15 colon; -44% (active) in the experiment on HT29 colon; 5.15% (active) with SNB-75 CNS; 4.47% (active) in the experiment on SNB-19 CNS; -3.05% (active) in the experiment on U251 CNS; 19.4% in the experiment on PC-3 prostate. The growth with SK-MEL-5 melanoma is -17.5% (active); in the experiment with UACC-62 melanoma, -40.3% (active); in the experiment with LOX IMVI melanoma, -77% (active); with SK-MEL-28 melanoma, 7.56% (active); in the experiment on SK-MEL-2 melanoma it was -48.1% (active); with EKVX NSCLC, 19.4%. For the same molecule, the growth in the experiment with UO-31 renal was 30.9%; in the experiment with TK-10 renal, 24.9%; with ACHN renal, 32.6%; with CAKI-1 renal it was 7.33% (active); in the experiment with A498 renal, -40% (active); in the experiment with CCRF-CEM leukemia, 7.56% (active). Also, in the experiment on MOLT-4 leukemia, the growth was 0.747% (active).
For the molecule `CCCCn1c(=O)[nH]c2c(c1=O)C(c1ccc(Cl)cc1)c1c([nH]c(=O)n(CCCC)c1=O)N2`, the growth is 95.6% in the experiment with HCT-15 colon; 97.2% in the experiment on HT29 colon; 91.7% in the experiment on SNB-75 CNS; 99.5% in the experiment with SNB-19 CNS; 94% in the experiment on U251 CNS; 93.4% in the experiment on PC-3 prostate. Further, the growth with SK-MEL-5 melanoma is 102%; in the experiment on UACC-62 melanoma, 98.2%; in the experiment on LOX IMVI melanoma, 94.9%; in the experiment on SK-MEL-28 melanoma, 102%; in the experiment with SK-MEL-2 melanoma, 108%; in the experiment on EKVX NSCLC it was 99.9%. The growth in the experiment with UO-31 renal was 94.9%; with TK-10 renal, 91.3%; with ACHN renal it was 105%; in the experiment with CAKI-1 renal, 95.6%; in the experiment on A498 renal, 103%; in the experiment on CCRF-CEM leukemia, 108%. Besides, the growth in the experiment on MOLT-4 leukemia is 104%.
Consider `C#CCNCCN1C(=O)c2ccc3c4c(ccc(c24)C1=O)C(=O)N(CCNCC#C)C3=O`, for which the growth in the experiment with HCT-15 colon was 19.5%; in the experiment on HT29 colon it was 2.13% (active); with SNB-75 CNS, 75.4%; in the experiment with SNB-19 CNS, 46%; in the experiment with U251 CNS, 29.5%; with PC-3 prostate, 47.7%. Also, the growth with SK-MEL-5 melanoma is -81.3% (active); with UACC-62 melanoma, 16.7%; in the experiment on LOX IMVI melanoma it was -3.21% (active); in the experiment with SK-MEL-28 melanoma it was 83.9%; with SK-MEL-2 melanoma it was 58.6%; in the experiment with EKVX NSCLC, 55.7%. In addition, the growth is 29.5% with UO-31 renal; 51.7% in the experiment on TK-10 renal; 22.9% with ACHN renal; 49.8% in the experiment with CAKI-1 renal; 94.1% with A498 renal; 40.2% with CCRF-CEM leukemia. The growth in the experiment on MOLT-4 leukemia was 20%.
In the case of `C[C@@H]1C(=O)N(C[C@H](Cc2ccccc2)NC(=O)OCc2ccccc2)[C@]1(Cc1ccccc1)C(=O)OCc1ccccc1`, the growth in the experiment on HCT-15 colon is 39.3%; with HT29 colon, 43.7%; in the experiment with SNB-75 CNS, 52.5%; in the experiment with SNB-19 CNS it was 56.7%; in the experiment with U251 CNS, 35.2%; with PC-3 prostate, 10.4%. Moreover, the growth with SK-MEL-5 melanoma was 13.2%; in the experiment on UACC-62 melanoma, 40.7%; in the experiment on LOX IMVI melanoma it was 36.5%; in the experiment on SK-MEL-28 melanoma, 66.9%; in the experiment on SK-MEL-2 melanoma it was 42.9%; with EKVX NSCLC, 34%. Moreover, the growth in the experiment with UO-31 renal was 16.4%; in the experiment on TK-10 renal, 29.1%; in the experiment with ACHN renal, 32.2%; in the experiment on CAKI-1 renal, 32.2%; in the experiment on A498 renal, 37.7%; in the experiment on CCRF-CEM leukemia it was 52.6%. Also, in the experiment with MOLT-4 leukemia, the growth is -0.259% (active).
As for `O=S(=O)(NC1c2ccccc2Oc2ccccc21)c1ccccc1`, the growth with HCT-15 colon was 91.8%; in the experiment with HT29 colon it was 92.2%; in the experiment with SNB-75 CNS it was 88.4%; in the experiment with SNB-19 CNS, 105%; in the experiment on U251 CNS it was 91.9%; in the experiment with PC-3 prostate, 88.2%. For the same molecule, the growth in the experiment on SK-MEL-5 melanoma is 102%; in the experiment on UACC-62 melanoma it was 97.8%; in the experiment with LOX IMVI melanoma, 87.5%; with SK-MEL-28 melanoma, 101%; in the experiment with SK-MEL-2 melanoma, 94%; with EKVX NSCLC, 102%. In addition, the growth with UO-31 renal was 81.9%; in the experiment on TK-10 renal, 86.4%; in the experiment on ACHN renal, 84.5%; with CAKI-1 renal it was 90.1%; in the experiment on A498 renal, 92.2%; in the experiment on CCRF-CEM leukemia, 61.8%. Further, the growth in the experiment on MOLT-4 leukemia is 88.1%.
